In the supplement of paper PMC11732987, “Enantioselective OTUD7B fragment discovery through chemoproteomics screening and high-throughput optimisation” (Communications Chemistry, 2025):

Legend:
Assay in all cases: log2 ratio of Biotin-Ahx-Ub-VS probe labelling (fragment/DMSO); higher = less target engagement (more negative = stronger competition), active = hit call of the paper (q ≤ 0.05, log2 ratio ≤ -1)
Conditions in all cases: compound concentration: 200 uM; treatment time: 3 h
[1] = target: T1, USP19 (UniProt O94966)
T1 sequence (whole entry): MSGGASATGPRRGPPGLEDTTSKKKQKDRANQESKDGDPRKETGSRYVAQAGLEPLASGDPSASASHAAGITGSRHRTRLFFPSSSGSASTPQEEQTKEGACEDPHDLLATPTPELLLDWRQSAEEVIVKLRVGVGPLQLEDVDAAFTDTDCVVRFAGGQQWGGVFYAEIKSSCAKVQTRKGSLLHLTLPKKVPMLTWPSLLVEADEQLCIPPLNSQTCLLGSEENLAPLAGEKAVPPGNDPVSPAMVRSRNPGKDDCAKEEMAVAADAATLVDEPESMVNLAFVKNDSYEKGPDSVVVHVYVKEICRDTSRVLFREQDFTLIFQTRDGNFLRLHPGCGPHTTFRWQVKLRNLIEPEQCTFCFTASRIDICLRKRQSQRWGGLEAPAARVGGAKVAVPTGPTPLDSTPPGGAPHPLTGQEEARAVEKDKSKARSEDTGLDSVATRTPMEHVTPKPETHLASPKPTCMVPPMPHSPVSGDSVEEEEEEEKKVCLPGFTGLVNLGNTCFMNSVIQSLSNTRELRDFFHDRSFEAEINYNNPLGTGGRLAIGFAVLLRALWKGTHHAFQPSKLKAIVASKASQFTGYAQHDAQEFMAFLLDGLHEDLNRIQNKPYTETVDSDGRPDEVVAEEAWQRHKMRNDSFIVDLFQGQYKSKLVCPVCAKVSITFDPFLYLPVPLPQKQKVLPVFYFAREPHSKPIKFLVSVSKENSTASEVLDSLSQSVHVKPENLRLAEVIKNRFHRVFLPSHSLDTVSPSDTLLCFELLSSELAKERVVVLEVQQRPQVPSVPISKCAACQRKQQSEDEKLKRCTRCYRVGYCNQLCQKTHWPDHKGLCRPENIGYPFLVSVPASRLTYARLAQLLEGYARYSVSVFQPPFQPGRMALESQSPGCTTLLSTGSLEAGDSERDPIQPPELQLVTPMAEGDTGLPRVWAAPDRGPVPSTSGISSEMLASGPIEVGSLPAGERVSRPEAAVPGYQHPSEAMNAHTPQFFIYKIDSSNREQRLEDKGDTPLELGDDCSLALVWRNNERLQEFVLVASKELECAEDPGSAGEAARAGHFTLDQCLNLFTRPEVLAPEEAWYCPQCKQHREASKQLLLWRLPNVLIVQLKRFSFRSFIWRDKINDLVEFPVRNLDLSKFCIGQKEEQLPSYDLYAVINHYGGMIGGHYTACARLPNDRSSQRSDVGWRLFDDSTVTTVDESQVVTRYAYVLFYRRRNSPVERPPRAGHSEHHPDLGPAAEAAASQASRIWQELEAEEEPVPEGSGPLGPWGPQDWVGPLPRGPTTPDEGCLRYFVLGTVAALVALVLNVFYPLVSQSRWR
Method in brief: (§1)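 Triplicate samples of HEK293T lysate, 495 µg each, received fragment at 200 µM or vehicle for 3 h, followed by Biotin-Ahx-Ub-VS (0.5 µM final) for 1 h. After NeutrAvidin enrichment of labelled DUBs and LysC/trypsin digestion, peptides were run by diaPASEF LC-MS/MS. The values are average log2 fragment/vehicle ratios from global-median-normalised Spectronaut label-free quantities, tested by unpaired t-test on proteins having ≥2 unique peptides.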

[2] = target: T2, USP22 (UniProt Q9UPT9)
T2 sequence (whole entry): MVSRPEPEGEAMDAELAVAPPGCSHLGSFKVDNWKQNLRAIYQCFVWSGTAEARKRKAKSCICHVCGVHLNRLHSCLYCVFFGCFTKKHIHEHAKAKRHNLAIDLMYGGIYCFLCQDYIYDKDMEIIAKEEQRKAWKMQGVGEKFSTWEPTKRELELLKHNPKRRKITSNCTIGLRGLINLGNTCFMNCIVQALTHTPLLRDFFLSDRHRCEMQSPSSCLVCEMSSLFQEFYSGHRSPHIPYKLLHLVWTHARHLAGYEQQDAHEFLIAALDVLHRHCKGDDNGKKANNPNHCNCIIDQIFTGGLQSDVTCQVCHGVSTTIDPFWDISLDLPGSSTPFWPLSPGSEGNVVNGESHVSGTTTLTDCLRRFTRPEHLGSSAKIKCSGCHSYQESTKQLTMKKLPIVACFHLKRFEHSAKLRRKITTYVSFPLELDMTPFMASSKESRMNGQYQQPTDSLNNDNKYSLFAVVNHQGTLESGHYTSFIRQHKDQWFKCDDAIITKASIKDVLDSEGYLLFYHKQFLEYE
Method in brief: as §1

[3] = target: USP24 (UniProt Q9UPU5)
Method in brief: as §1

[4] = target: T3, USP25 (UniProt Q9UHP3)
T3 sequence (whole entry): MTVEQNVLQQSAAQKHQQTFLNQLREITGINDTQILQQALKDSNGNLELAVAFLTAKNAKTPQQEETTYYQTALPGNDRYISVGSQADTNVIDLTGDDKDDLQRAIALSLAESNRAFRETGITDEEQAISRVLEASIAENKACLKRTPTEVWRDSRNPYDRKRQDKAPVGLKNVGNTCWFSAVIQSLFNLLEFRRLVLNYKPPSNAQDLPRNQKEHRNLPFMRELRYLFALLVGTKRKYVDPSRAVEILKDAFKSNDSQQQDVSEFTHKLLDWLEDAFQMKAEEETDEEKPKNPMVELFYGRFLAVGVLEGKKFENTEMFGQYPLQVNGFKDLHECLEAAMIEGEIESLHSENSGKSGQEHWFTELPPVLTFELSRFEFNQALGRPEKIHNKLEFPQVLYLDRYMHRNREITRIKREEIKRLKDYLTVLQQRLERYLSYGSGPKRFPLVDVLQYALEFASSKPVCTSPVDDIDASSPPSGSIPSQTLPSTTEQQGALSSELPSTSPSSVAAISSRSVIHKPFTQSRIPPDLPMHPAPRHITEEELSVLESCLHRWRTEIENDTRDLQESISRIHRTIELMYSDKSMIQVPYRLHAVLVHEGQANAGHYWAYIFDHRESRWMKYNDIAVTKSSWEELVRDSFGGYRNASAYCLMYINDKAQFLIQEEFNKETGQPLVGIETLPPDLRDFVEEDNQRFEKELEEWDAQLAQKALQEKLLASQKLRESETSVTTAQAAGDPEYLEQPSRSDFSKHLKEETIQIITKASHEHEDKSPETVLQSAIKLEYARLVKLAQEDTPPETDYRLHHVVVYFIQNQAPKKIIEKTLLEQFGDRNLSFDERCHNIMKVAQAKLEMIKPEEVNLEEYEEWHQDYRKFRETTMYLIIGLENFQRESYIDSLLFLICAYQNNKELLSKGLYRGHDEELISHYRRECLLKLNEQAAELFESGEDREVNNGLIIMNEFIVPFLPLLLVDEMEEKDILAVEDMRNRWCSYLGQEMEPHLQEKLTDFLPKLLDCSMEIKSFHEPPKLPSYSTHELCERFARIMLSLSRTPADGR
Method in brief: as §1

[5] = target: T4, USP28 (UniProt Q96RU2)
T4 sequence (whole entry): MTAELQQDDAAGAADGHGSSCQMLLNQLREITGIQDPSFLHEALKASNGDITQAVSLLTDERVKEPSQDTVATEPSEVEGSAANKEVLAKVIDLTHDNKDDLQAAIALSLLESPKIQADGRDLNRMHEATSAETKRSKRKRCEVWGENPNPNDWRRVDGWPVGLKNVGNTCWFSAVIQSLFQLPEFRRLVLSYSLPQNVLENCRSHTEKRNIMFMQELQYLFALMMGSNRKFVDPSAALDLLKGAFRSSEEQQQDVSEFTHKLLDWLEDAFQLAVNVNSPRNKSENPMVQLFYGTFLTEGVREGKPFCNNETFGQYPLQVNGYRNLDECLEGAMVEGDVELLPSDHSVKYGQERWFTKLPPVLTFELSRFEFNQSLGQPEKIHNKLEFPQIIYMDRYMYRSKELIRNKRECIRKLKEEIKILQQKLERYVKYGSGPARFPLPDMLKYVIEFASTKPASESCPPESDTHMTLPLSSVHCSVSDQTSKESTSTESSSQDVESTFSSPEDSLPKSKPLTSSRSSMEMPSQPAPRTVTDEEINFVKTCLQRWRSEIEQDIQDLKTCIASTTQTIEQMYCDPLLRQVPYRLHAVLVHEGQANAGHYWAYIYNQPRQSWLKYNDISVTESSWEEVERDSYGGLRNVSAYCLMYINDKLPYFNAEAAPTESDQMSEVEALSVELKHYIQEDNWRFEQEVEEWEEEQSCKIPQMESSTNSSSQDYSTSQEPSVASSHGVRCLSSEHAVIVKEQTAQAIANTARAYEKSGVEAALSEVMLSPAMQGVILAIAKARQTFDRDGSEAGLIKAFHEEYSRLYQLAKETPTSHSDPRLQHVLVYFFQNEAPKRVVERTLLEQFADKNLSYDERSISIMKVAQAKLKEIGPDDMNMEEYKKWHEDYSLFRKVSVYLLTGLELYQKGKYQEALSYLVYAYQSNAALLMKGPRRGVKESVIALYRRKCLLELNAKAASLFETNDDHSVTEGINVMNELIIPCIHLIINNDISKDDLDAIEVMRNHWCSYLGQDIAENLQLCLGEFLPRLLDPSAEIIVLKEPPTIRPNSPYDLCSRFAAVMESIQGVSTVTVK
Method in brief: as §1

Measured: log2 ratio of Biotin-Ahx-Ub-VS probe labelling

USP24, sequence (Q9UPU5 whole entry): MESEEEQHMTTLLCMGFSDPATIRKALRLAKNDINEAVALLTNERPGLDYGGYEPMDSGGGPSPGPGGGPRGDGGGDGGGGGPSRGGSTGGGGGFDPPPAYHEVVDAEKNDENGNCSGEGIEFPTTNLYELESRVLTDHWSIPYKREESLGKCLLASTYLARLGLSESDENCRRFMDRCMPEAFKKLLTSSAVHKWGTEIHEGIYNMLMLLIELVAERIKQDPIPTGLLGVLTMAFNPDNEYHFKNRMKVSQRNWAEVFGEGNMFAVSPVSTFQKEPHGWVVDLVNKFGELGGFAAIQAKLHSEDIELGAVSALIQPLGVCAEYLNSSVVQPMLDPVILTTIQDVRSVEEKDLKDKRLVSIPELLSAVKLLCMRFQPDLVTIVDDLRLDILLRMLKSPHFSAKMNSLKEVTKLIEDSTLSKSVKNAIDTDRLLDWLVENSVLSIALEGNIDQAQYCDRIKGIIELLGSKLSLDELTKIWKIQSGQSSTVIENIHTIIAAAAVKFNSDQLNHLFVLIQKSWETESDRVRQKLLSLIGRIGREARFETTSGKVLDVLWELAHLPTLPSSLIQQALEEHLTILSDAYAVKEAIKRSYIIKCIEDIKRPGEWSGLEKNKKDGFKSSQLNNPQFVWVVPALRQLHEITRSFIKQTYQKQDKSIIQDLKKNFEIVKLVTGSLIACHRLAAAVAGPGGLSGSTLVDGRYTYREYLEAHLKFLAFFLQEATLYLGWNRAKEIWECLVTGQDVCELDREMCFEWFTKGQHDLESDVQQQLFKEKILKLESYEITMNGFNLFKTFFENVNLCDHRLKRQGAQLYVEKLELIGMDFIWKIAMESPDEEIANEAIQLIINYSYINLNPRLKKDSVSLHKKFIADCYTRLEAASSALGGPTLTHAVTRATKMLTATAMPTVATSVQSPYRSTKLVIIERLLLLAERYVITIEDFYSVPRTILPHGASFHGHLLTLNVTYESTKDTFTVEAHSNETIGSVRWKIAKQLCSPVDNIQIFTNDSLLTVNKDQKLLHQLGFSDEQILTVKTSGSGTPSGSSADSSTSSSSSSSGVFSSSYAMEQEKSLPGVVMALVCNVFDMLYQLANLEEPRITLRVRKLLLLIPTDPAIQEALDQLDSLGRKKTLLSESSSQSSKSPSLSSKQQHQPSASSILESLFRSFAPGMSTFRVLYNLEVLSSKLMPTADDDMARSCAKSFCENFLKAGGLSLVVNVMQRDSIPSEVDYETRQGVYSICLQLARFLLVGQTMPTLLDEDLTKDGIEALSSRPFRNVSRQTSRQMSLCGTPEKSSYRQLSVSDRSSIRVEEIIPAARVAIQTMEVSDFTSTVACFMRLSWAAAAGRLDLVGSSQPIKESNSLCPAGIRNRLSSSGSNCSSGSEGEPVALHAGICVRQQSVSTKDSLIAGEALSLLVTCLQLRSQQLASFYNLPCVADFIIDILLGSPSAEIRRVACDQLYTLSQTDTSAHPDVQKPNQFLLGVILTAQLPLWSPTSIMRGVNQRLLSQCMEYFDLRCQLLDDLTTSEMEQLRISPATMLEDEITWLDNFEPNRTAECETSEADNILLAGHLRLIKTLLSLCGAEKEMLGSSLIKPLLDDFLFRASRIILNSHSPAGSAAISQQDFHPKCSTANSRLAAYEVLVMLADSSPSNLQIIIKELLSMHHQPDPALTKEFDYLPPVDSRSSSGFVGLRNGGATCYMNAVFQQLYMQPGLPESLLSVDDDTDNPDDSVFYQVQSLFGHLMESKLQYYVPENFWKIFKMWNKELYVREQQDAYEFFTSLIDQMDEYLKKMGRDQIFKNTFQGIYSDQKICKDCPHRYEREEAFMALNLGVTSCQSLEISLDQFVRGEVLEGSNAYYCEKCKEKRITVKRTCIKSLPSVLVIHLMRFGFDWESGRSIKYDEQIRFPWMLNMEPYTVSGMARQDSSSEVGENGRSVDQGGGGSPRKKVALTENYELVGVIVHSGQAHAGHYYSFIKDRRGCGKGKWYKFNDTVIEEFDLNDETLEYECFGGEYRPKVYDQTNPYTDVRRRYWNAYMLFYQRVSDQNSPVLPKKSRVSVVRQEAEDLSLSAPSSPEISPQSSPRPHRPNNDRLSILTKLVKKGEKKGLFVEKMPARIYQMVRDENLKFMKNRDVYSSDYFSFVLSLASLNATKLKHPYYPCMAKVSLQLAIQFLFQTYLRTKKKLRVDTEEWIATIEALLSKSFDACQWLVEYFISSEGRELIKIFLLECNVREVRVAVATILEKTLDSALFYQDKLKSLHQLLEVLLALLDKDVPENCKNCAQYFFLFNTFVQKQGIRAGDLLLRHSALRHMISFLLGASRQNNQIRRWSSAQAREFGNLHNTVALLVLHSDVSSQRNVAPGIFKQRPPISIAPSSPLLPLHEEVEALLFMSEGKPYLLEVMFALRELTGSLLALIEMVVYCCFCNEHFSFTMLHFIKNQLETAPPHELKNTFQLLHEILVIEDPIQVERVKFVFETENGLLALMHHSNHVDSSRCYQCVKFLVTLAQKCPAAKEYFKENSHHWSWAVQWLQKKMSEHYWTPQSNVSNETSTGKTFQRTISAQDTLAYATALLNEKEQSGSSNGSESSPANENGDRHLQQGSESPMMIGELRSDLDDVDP

Cc1ccc(N(C(=O)CCl)C2C=CS(=O)(=O)C2)cc1 (stereo not given)
inactive: [1] 0.0392 | [2] 0.0416 | [3] -0.681 | [4] 0.0868 | [5] -0.13
